Each structure is given as a SMILES string. The source made the active and inactive calls.

This is an account of results in PubChem BioAssay.

Assay [1] is described as follows: A549 cell viability effects, profiling panel, calcein-AM fluorescence, 48 h, basal (AID 1162). As to conditions: higher = more signal.
A short description of assay [2]: adipocyte viability effects, profiling panel, cell-based, 3T3-L1 adipocytes, calcein-AM fluorescence, 48 h, basal (AID 1163). As to conditions: 3T3-L1 adipocytes viability, higher = more signal.
Assay [3] can be described thus: HepG2 cell viability effects, profiling panel, calcein-AM fluorescence, 48 h, basal (AID 1164). As to conditions: higher = more signal.
Assay [4] can be described thus: MM1S cell viability effects, profiling panel, calcein-AM fluorescence, 48 h, basal (AID 1165).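 Note: viability of MM1S multiple myeloma cells under basal unstimulated conditions.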 As to conditions: higher = more signal.
Assay [5] in a line: basal RPMI8226 viability, no added stimulus, profiling panel, cell-based, calcein-AM fluorescence, 48 h, PK04 Diversity Set (AID 1166).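 Note: cells grown under basal conditions without added stimulus.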 As to conditions: RPMI8226 myeloma viability, higher = more signal.
Assay [6] can be described thus: basal HepG2 mitochondrial membrane potential changes, profiling panel, cell-based, JC-1 fluorescence, 24 h, 100 nL compound (AID 1167). As to conditions: higher = more signal.
Assay [7] is described as follows: basal 3T3-L1 adipocyte mitochondrial potential changes, profiling panel, cell-based, JC-1 fluorescence, 3T3-L1 adipocytes, 24 h, 100 nL compound (AID 1168). As to conditions: JC-1 mitochondrial fluorescence, higher = more signal, called active from +8 up or from −8 down.
Assay [8] is described as follows: basal RPMI8226 mitochondrial membrane potential changes, profiling panel, cell-based, JC-1 fluorescence, 24 h, 100 nL compound (AID 1169). As to conditions: RPMI8226 myeloma, JC-1 mitochondrial potential fluorescence, higher = more signal.
Assay [9] can be described thus: basal MM1S mitochondrial membrane potential changes, profiling panel, cell-based, JC-1 fluorescence, 24 h, 100 nL compound (AID 1170). As to conditions: higher = more signal.
Assay [10] can be described thus: A549 lung cancer cell viability effects, profiling panel, resazurin fluorescence, 24 h, PK04 Diversity Set (AID 1171). As to conditions: higher = more signal, called active from +8 up or from −8 down.
Note: test concentration not given here.

For `C[C@H]1CC[C@@H](C(=O)O)N[C@@H]1c1cccc(N2CCCC2=O)c1`, the z-score was 0.594 in assay [1]; -0.115 in [2]; 0.652 in assay [3]; 0.149 in assay [4]; -1.12 in [5]; 1.66 in [6]. Also, the z-score in assay [7] is 0.574 (inactive); in [8] it was 0.468; in assay [9] it was -0.436; in assay [10] it was 0.0065 (inactive).
As for `COC(=O)CC=C[C@@H](C)[C@@H](C=NOC[C@@H](O)COCc1ccco1)NS(=O)(=O)c1ccc(C)cc1`, the z-score in assay [1] is -0.393; in assay [2] it was -0.295; in assay [3], 0.3; in assay [4], -0.833; in assay [5] it was -0.623; in assay [6] it was -1.23. Moreover, the z-score in assay [7] is 0.0134 (inactive); in [8], -0.655; in assay [9], -0.436; in assay [10] it was -0.44 (inactive).
Consider `CCCNC(=O)OC[C@H]1O[C@H](CCON=C2C[C@@H](O)[C@@H](O)[C@@H]3[C@@H]4C(=O)N(CC)C(=O)[C@@H]4CC[C@@H]23)C=C[C@@H]1Oc1ccc(OC)cc1`, for which the z-score is 0.778 in assay [1]; 0.206 in assay [2]; -0.652 in [3]; -1.61 in [4]; 0.141 in assay [5]; -1.18 in assay [6]. For the same compound, the z-score in [7] was -0.245 (inactive); in assay [8], 0.195; in assay [9], -0.39; in assay [10], -0.454 (inactive).
Take `CCCCOC(OCCCC)C(O)CSc1ccc2ccccc2c1` (stereo not given): the z-score in assay [1] is -1.28; in [2], -0.809; in [3], 0.0428; in [4], -2.77; in assay [5] it was -1.04; in assay [6], -0.36. Further, the z-score is -0.239 (inactive) in assay [7], 0.591 in [8], -0.285 in assay [9] and -0.911 (inactive) in [10].
As to `COC(=O)[C@H](C)NC(=O)CC=C[C@@H](C)[C@@H]1C=C[C@H](O)[C@@H](CO)O1`, the z-score was -0.244 in assay [1]; -0.586 in assay [2]; 0.583 in assay [3]; 0.203 in assay [4]; -0.859 in assay [5]; -0.627 in [6]. In addition, the z-score is -1.04 (inactive) in assay [7], 0.685 in [8], -0.463 in assay [9] and -0.521 (inactive) in [10].
Turning to `CC(=O)OC[C@H]1O[C@H](CC=NOCC[C@@H]2C=C[C@H](OC(C)=O)[C@@H](COC(C)=O)O2)C=C[C@@H]1OC(C)=O`, the z-score was -0.542 in assay [1]; -0.282 in assay [2]; -0.441 in assay [3]; 0.0077 in assay [4]; -0.786 in assay [5]; -0.314 in assay [6]. Also, the z-score in assay [7] was -0.267 (inactive); in [8], 0.503; in assay [9], 0.394; in assay [10], 0.125 (inactive).
On to `O=C1[C@H]2[C@H]3[C@H](O)[C@H](O)CC(=NOCc4ccccc4)[C@H]3CC[C@H]2C(=O)N1C1CCCCC1`, for which the z-score is 0.519 in assay [1]; -0.228 in assay [2]; 0.734 in assay [3]; -0.618 in [4]; -0.498 in assay [5]; -1.3 in assay [6]. For the same compound, the z-score was 0.028 (inactive) in [7], -0.16 in assay [8], -0.847 in assay [9] and -0.329 (inactive) in assay [10].
Take `CC(C)(C)N1C(=O)[C@H]2[C@H]3[C@H](O)[C@H](O)CC(=NNC(=O)OCc4ccccc4)[C@@H]3CC[C@H]2C1=O`: the z-score was 0.193 in [1]; -0.166 in assay [2]; -0.289 in assay [3]; 0.0671 in [4]; 0.489 in assay [5]; -0.813 in assay [6]. For the same compound, the z-score in assay [7] was -0.323 (inactive); in assay [8], -0.368; in assay [9] it was -0.368; in assay [10] it was -0.548 (inactive).
Take `O=C1C=C[C@@H](O)[C@@H]2[C@@H]3C(=O)N(Cc4ccccc4)C(=O)[C@@H]3CC[C@@H]12`: the z-score in assay [1] was 0.698; in assay [2], 0.594; in assay [3] it was 1.33; in [4] it was -0.134; in assay [5], -0.73; in [6] it was 1.42. Moreover, the z-score in [7] was -0.125 (inactive); in assay [8] it was -0.057; in assay [9] it was -0.05; in assay [10] it was -0.754 (inactive).
For the compound `COc1ccc(COC(=O)NN=C2C[C@@H](O)[C@@H](O)[C@@H]3[C@@H]4C(=O)N(C(C)(C)C)C(=O)[C@@H]4CC[C@@H]23)cc1`, the z-score in assay [1] was 0.901; in [2], 0.514; in assay [3] it was -0.777; in [4], 0.569; in assay [5] it was -0.448; in assay [6], -1.08. Besides, the z-score in assay [7] is -1.14 (inactive); in [8] it was -0.379; in assay [9], 0.34; in assay [10], 0.259 (inactive).
Turning to `CC(CCC(=O)OC[C@H]1O[C@H](C#Cc2ccccc2)C=C[C@@H]1Oc1ccc(C)cc1)=NOC[C@@H](C)[C@H](OCc1ccccc1)C(C)C`, the z-score in assay [1] is -0.284; in [2], 0.0487; in assay [3], -0.489; in assay [4], -1.44; in [5], 0.164; in assay [6], -0.043. Also, the z-score in [7] was -1.77 (inactive); in assay [8], 1.06; in assay [9] it was -0.327; in [10] it was 0.865 (inactive).
With `C[C@H]1CC[C@@H](C(=O)O)N[C@@H]1c1ccc(C#Cc2ccccc2)cc1`, the z-score is -2.1 in assay [1]; 0.196 in assay [2]; -2.28 in [3]; -3.57 in [4]; -3.49 in assay [5]; -3.46 in assay [6]. The z-score in [7] is -0.272 (inactive); in assay [8], -0.92; in [9], -1.59; in [10] it was -0.522 (inactive).
On to `CC(=O)OC[C@H]1O[C@H](CC=NOC(C)CN2CCCCc3nc(C)c(C)cc32)C=C[C@@H]1OC(C)=O` (stereo not given in full), for which the z-score is -0.348 in assay [1]; -1.19 in assay [2]; -0.276 in assay [3]; 0.0965 in assay [4]; -1.26 in assay [5]; -0.681 in assay [6]. In addition, the z-score is -1.05 (inactive) in assay [7], -0.31 in assay [8], -0.182 in [9] and -0.146 (inactive) in assay [10].
As to `CCOC(=O)[C@H](CC(C)C)NC(=O)CCC1CC(OC(=O)NCCc2ccc(F)cc2)CC2(CCCC(COC(=O)NCc3cccc(C(F)(F)F)c3)O2)O1` (stereo not given in full), the z-score is -0.366 in assay [1]; -0.289 in [2]; -0.581 in assay [3]; -3.37 in assay [4]; 0.277 in assay [5]; -0.471 in [6]. In addition, the z-score was -0.512 (inactive) in assay [7], 0.652 in [8], -0.0831 in [9] and -0.209 (inactive) in assay [10].
